Screening results (PubChem)
Most compounds without a hit are left out; they make up all but 4.4% or so of the library.
D1 ag: Allosteric Agonists of the Human D1 Dopamine Receptor: qHTS. D(1A) dopamine receptor (Homo sapiens), P21728. HEK293 T-REx D1 cells, calcium flux, agonist mode. activation, % at 2 µM. 1% of 360,000 active; further: 0% is about no effect
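Agonism was scored from calcium flux recorded over 180 s (1 read/s) after pintool compound addition, following a 10-cycle baseline. Cells were inducible force-coupled HEK293 TREx D1, plated overnight at 30 C and loaded with no-wash calcium dye.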
TRHR PAM: qHTS for Small Molecule Agonists and Allosteric Enhancers of Human TRH Receptor: Primary Screen for Enhancers | Thyrotropin-releasing hormone receptor (Homo sapiens), P34981 | TRHR cells, fluo-8 calcium fluorescence, EC20 TRH enhancement | enhancement, % at 2 µM | 0.66% of 360,000 active; in the data active means enhancement above about 30%; further: 0% is about no effect
Target sequence (P34981 whole entry, looked up): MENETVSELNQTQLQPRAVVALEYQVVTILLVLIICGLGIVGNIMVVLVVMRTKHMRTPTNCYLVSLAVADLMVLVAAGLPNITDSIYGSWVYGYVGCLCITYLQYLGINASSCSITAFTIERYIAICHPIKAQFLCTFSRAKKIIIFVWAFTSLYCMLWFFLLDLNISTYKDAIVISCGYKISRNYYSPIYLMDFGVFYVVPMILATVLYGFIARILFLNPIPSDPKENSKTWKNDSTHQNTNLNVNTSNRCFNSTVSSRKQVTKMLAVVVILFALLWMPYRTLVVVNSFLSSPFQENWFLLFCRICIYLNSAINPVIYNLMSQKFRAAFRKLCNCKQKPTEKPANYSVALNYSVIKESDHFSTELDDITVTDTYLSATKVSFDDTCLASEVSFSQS
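TRHR-expressing cells loaded with fluo-8 calcium dye were read kinetically (ex 480/em 530) during compound addition, then stimulated with an EC20 of TRH (10 nM final). Enhancement of the Gq-mediated intracellular calcium response was scored.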
D1 antagonist: Antagonist of Human D 1 Dopamine Receptor: qHTS; AID 504652, 2011; HEK293 TREx D1 cells, calcium flux, dopamine EC80; hits give low values; D(1A) dopamine receptor (Homo sapiens), P21728; 3.2% of 360,000 active; activity change, negative = inhibition, % at 10 µM; in the data active means activity change below about -30%; further: on the % scale 0 is the no-effect control and ±100 the full control effect
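Allosteric or orthosteric antagonism assessed as attenuation of the calcium response to EC80 dopamine, added 180 s after compound, in induced HEK293 Trex D1 cells loaded with no-wash calcium dye.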
D1 potentiator: Potentiators of Human D1 Dopamine Receptor: qHTS; HEK293 TREx D1 cells, calcium flux, dopamine EC20 potentiation; potentiation, % at 10 µM; 0.036% of 360,000 active; AID 504651, 2011; in the data active means potentiation above about 30%; further: 0% is about no effect
USP1 inh: Inhibitors of USP1/UAF1: Primary Screen. Ubiquitin carboxyl-terminal hydrolase 1 (Homo sapiens), O94782. Potency, µM (highest dose often 57.1 µM), inactives show top-dose activity change, negative = inhibition, actives largely listed as inhibitors. 0.23% of 390,000 active. recombinant USP1/UAF1, Ub-Rhodamine cleavage fluorescence. AID 743255, 2014; active means well fitted inhibition curve with a large enough effect; inconclusive means small, poorly fitted or top-dose-only effect; inactive means no such curve, though single readings can be large or run the other way; further: potency means the concentration at half of the fitted maximal effect; on the % scale 0 is the no-effect control and ±100 the full control effect; nearly all actives have a fitted effect of over 60% in size
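High-throughput fluorogenic screen: 1nM USP1/UAF1 complex, Ub-Rho substrate 150nM final, 50mM HEPES pH 7.8 with 0.5mM EDTA, 0.1 mg/ml BSA, 1mM TCEP and 0.01% Tween-20.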
TRHR ag: qHTS for Small Molecule Agonists and Allosteric Enhancers of Human TRH Receptor: Primary Screen for Agonists; TRHR cells, calcium flux fluo-8, FDSS agonist mode; activation, % at 2 µM; 0.18% of 360,000 active; further: 0% is about no effect
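TRHR-expressing cells, plated overnight in medium with 10% serum, were loaded with fluo-8 calcium dye at room temperature. After a 10 s baseline, library compound was pin-added and calcium release was recorded kinetically (ex 480/em 530) as agonist response.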
* = called active by the depositor; ? = inconclusive; . = not tested or not shown. Unless noted, no stated cut-off is given here; in the data, active means activation above about 30%; inactive means the rest.

SMILES	D1 ag	TRHR PAM	D1 antagonist	D1 potentiator	USP1 inh	TRHR ag
Cc1ccccc1C(=O)c1cccn1CC(=O)NC(C)CCc1ccccc1 (centres undefined)	5	0	-10	-1	-12%	0
Cc1ccc(Nc2cc(C)nc3ccc(C)cc23)cc1	4	9	-33*	-6	4%	0
COc1ccc(NC(=O)CC2C(=O)N(c3cccc(OC)c3)C(=O)N2Cc2cccnc2)cc1 (centres undefined)	0	4	-65*	2	-2%	0
Cc1sc(NC(=O)c2ccc(Br)s2)c(C(N)=O)c1C	-3	4	19	31*	-12%	0
Cc1ccc(NC(=O)NNC(=O)c2cc3ccccc3cc2O)cc1	4	3	-1	-2	-25%	1
CC(=O)c1cccc(NC(=O)c2cc(-c3ccncc3)nc3ccccc23)c1	0	1	18	3	-3%	1
O=C(Cc1ccc(Cl)cc1Cl)Nc1ccc(OC(F)F)c(Cl)c1	14	12	-24	-1	-20%	2
CCOC(=O)c1c(NC(C)=O)c2c3c(sc2n1Cc1nc(-c2cccc(Cl)c2)oc1C)CCCC3	0	14	-37*	-5	-16%	0
COc1cc(Nc2nc3c(S(=O)(=O)c4ccccc4)nnn3c3ccc(Cl)cc23)cc(OC)c1	1	-5	11	-5	13%	1
O=[N+]([O-])c1ccc(C(O)C23CN4CN(CN(C4)C2)C3)cc1 (centres undefined)	6	40*	-2	1	-5%	0
CC(CCC(C)C(C)(C)C)[C@@H]1CC[C@H]2C3C[C@H](OS(O)(=S)=S)[C@H]4C[C@H](OS(O)(=S)=S)[C@@H](OS(O)(=S)=S)C[C@]4(C)[C@H]3CC[C@]12C (some centres undefined) (tested in a mixture with another compound)	.	.	.	.	18µM*	.
CC(=O)Nc1cccc(-c2cn3ccccc3n2)c1	1	-3	2	12	5%	0
N#Cc1ccsc1NC(=O)CSc1ncn[nH]1	5	-7	-1	-2	-12%	0
Cc1ccc(O)c(NC(=S)NC(=O)Cc2ccc(Cl)cc2)c1	96*	-24	-62*	-28	-11%	19
Cc1csc(NC(=O)c2cc3c(s2)CCCC3)n1	11	2	-44*	-12	?	-1
CCCCOC(=O)c1cc(Cl)c(O)c(OC)c1	3	40*	-13	-2	-26%	-1
CCCC1C(C(=O)OCC)=C(C)NC(C)=C1C(=O)OCC	2	-2	-50*	-19	-7%	0
CC1CCN(CCCNC(=O)c2ccc3c(=O)n(CCc4ccccc4)c(=O)[nH]c3c2)CC1	3	-3	-42*	-1	-16%	-2
C#CCOCCOCCOCCNc1nc(N2CCN(C(=O)[C@H](CCCCN)n3cc([C@@H](N)C(C)CC)nn3)CC2)nc(N2CCN(C(=O)[C@H](CCCCN)n3cc([C@@H](N)CO)nn3)CC2)n1 (some centres undefined)	1	37*	18	2	.	0
COCc1c(C(=O)N2CCN(c3ccccc3C)CC2)oc2ccccc12	.	.	.	.	-20%	.
O=C(Nc1ccc2c(c1)CCCN2C(=O)c1cccs1)c1c(F)cccc1F	4	-3	-19	-7	-1%	-1
CCOc1ccc(NC(=O)c2sc3nc4c(cc3c2N)CN(Cc2ccccc2)CC4)cc1	1	-1	-14	-4	0%	0
Cc1nc2c3ccccc3nc(NNC(=O)CCC(=O)O)n2n1	3	-6	-6	-2	-18%	0
Cc1cc2oc(=O)cc(CN3CCN(Cc4ccccc4)CC3)c2cc1Cl	6	-4	-1	1	-8%	0
CCc1cccc(C)c1NC(=O)CSc1nnc(N)s1	-1	2	5	0	-20%	-2
SMILES	D1 ag	TRHR PAM	D1 antagonist	D1 potentiator	USP1 inh	TRHR ag
COc1ccc(C(=O)c2cc3c(cc2[N+](=O)[O-])OCCO3)cc1	-1	-2	-32*	1	3%	0
CCOc1ccc(NC(=O)CCc2c(C)nc3nc(-c4cc(OC)cc(OC)c4)nn3c2C)cc1	1	6	17	-4	-8%	0
Cc1cc(C(=O)N/N=C\c2cc(C(C)(C)C)ccc2O)n[nH]1	3	0	3	2	-19%	-1
Cc1cccc(OCC(=O)Nc2ccncc2)c1C	13	-2	-1	-10	-21%	-1
COC(=O)c1ccc(CSc2nc3c([nH]c4ccccc43)c(=O)n2-c2cccc(OC)c2)o1	1	4	-62*	-5	?	0
OC(CNCCc1ccc(Cl)cc1)COCc1ccco1 (centres undefined)	4	2	-6	-3	-10%	0
CC(C)CCC(CCNCc1ccccn1)c1ccc2c(c1)OCO2 (centres undefined)	30*	-17	-15	6	-12%	1
Cc1oc2cc3oc(=O)c(CCC(=O)NCCc4ccccc4F)c(C)c3cc2c1C	1	7	-7	1	-4%	-1
Cc1[nH]nc2c1C(c1cccs1)C1=C(CC(C)(C)CC1=O)N2 (centres undefined)	1	3	8	-4	-9%	0
COc1ccc(C(=O)Nc2ccc3nc(SCC(=O)N4CCc5ccccc54)sc3c2)cc1	4	1	13	0	-7%	1
CC(C)CNc1nc(Oc2ccc(=O)n(-c3ccccc3)n2)nc(N2CCOCC2)n1	1	-7	-23	-4	-7%	-1
Cc1sc2ncnc(NC3CCN(Cc4ccccc4)CC3)c2c1C	8	0	-53*	-16	-1%	0
CS(=O)(=O)N1CCC(C(=O)NCc2ccc3c(c2)OCO3)CC1	1	-1	-35*	1	-17%	1
O=C(NCC(c1ccc2c(c1)OCO2)N1CCN(c2ccccc2)CC1)C(=O)Nc1ccccc1 (centres undefined)	2	2	-2	0	?	0
CS(=O)(=O)CCC(C(=O)Nc1cccc(C(F)(F)F)c1)N1Cc2ccccc2C1=O (centres undefined)	1	7	-8	-2	-31%	1
Fc1ccc(-c2onc3ccc(C4OCCO4)cc23)cc1	0	-1	-56*	-1	-8%	0
COc1ccc(CCNC(=O)CCCn2c(=O)c3ccccc3n(Cc3ccccc3C)c2=O)cc1OC	-1	11	-33*	3	-16%	-1
CCN(c1ccccc1)S(=O)(=O)c1ccc2c(c1)CC(C)N2C(=O)C1CC1 (centres undefined)	17	0	-32*	-3	-8%	0
